Data on 25 compounds can be found in PubChem BioAssay.

For some of these results: Results with a measured potency or affinity are listed apart. Inconclusive results are not listed. Some of the results follow. Activity calls are given as the source filed them. Unless noted, the rule behind the calls is not given here.

Test [1] in a line: CMV-driven luciferase expression suppression in HEK293 – cell-based, luminescence, dry powder, counter-screen for Pax8 inhibitor project, dose response (AID 743020;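 active = signal-lowering compounds whose fitted half-maximal concentration is at or below twice the top tested dose in every run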;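 note: HEK293 cells stably expressing the CMV luciferase reporter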). A general note: The purpose of a counterscreen is to sort out artefacts and off-target activity.
The nature of test [2]: general cell-killing toxicity readout – plate reader, dry powder samples, cytotoxicity control for PAX8 inhibitor project, dose response (AID 743021).
Test [3] can be described thus: IGROV1 cell killing – plate reader, dry powder samples, PAX8 inhibitor project, dose response (AID 743043).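 Note: more negative means fewer viable cells or more cytotoxicity.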
Test [4] can be described thus: OVCAR-3 cell viability loss – plate reader, dry powder samples, PAX8 inhibitor project, dose response (AID 743044). The conditions noted are these: max activity: at 35 µM, stronger effect = lower value unless noted.
Test [5] in a line: toxicity toward immortalized ovarian surface epithelium – cell-based, plate reader, dry powder samples, cytotoxicity control for PAX8 inhibitor project, dose response (AID 743045).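 Note: 0% = neutral control median and -100% = positive control median; more negative values mean more cell killing.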
The nature of test [6]: A2780 cell killing – plate reader, dry powder samples, cytotoxicity control, dose response (AID 743046).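 Note: 0% = neutral control wells and -100% = cytotoxic reference compound.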
A short description of test [7]: OVCAR8 cell viability loss – plate reader, dry powder samples, PAX8 project, dose response (AID 743197).
A short description of test [8]: toxicity toward HepG2 liver cells – cell-based, plate reader, cherry-pick, antagonist series, cytotoxicity control, dose response (AID 743416).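 Note: 0% = neutral control wells and -100% = positive control wells.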
Test [9] can be described thus: Ring1 de-repression measured by qPCR – cell-based, mouse ESC, RT-qPCR, cherry-pick, esBAF inhibitor project, confirmation (AID 743176;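 active = Ring1 gene expression raised more than 2-fold over untreated cells in both replicates at either tested dose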;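 note: Ring1 transcript normalised to actin housekeeping signal by TaqMan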). The conditions noted are these: mouse ESC E14, Ring1 mRNA RT-qPCR fold change, stronger effect = higher value. On the technique in general: In qPCR the cycle at which signal appears reflects the starting amount.
The nature of test [10]: Fgf4 repression measured by qPCR – cell-based, mouse ESC, RT-qPCR, cherry-pick, esBAF inhibitor project, confirmation (AID 743177;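 active = Fgf4 expression under 0.8 fold of control in both repeat measurements at one or both tested doses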;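 note: Fgf4 transcript normalised to actin in duplex TaqMan qPCR; cells exposed to compound for 24 h before lysis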). The conditions noted are these: mouse ESC E14, Fgf4 mRNA qPCR fold change, stronger effect = lower value.
Test [11] can be described thus: Bmi1 mRNA increase in mouse ESCs – cell-based, RT-qPCR, mouse ESC, single point, cherry-pick, confirmation (AID 743180;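 active = Bmi1 expression fold change above 6 at either tested concentration, seen in replicate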;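 note: higher fold means more Bmi1 de-repression and stronger esBAF inhibition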). The conditions noted are these: mouse ESC E14, Bmi1 mRNA qPCR fold, stronger effect = higher value.
Test [12] in a line: viability loss in A549 cells – cell-based, plate reader, single point, cherry-pick, cytotoxicity control (AID 743188). The conditions noted are these: at 25 µM.
Test [13] in a line: viability loss in HepG2 cells – cell-based, plate reader, single point, cherry-pick, cytotoxicity control (AID 743189; in the data active = activity change below about -50%). As to conditions: at 25 µM, stronger effect = lower value.
Test [14] in a line: viability loss in HEK293 cells – cell-based, plate reader, single point, cherry-pick, cytotoxicity control (AID 743190; in the data active = activity change below about -38%, passing the limit was not always enough). As to conditions: at 25 µM.

As to `C[C@@H]1CN([C@H](C)CO)C(=O)Cc2cc(NC(=O)Nc3ccc(F)cc3)ccc2O[C@H]1CN(C)Cc1ccc(Cl)c(Cl)c1`, the outcome in test [1], in [2], in [3], in test [5], in test [6] and in test [7] was inactive. Besides, in test [4], the max activity was 19.8% [at 0.5 µM, stronger effect = lower value] (inactive).

Turning to `Cc1ccc(NC(=O)CN(C)C(=O)Cn2ncc(Cl)c(Cl)c2=O)cc1`, the call in test [1] and in test [2] was inactive.

Take `C[C@@H]1CCCCO[C@H](CN(C)Cc2ccc(C(F)(F)F)cc2)[C@H](C)CN([C@H](C)CO)C(=O)c2cc(NS(=O)(=O)c3cccs3)ccc2O1`: the outcome in test [1], in test [2], in [3], in test [5], in test [6] and in [7] was inactive. For the same compound, in [4], the max activity was 29.1% [at 0.26 µM, stronger effect = lower value] (inactive).

With `CC1(Cc2ccc(OC(F)(F)F)cc2)C(=O)Nc2ccc(S(=O)(=O)NC3CCCCC3)cc21` (stereo not given), the call in [1] and in test [2] was inactive.

Take `C[C@@H]1CCCCO[C@H](CN(C)Cc2ccc(C(F)(F)F)cc2)[C@H](C)CN([C@H](C)CO)C(=O)c2cc(NS(=O)(=O)c3ccccc3)ccc2O1`: the compound was called inactive in test [1], in test [2], in [3], in test [5] and in test [6]. Besides, the max activity in test [4] was -11.2% (inactive).

On to `O=C(NC12CC3CC(CC(C3)C1)C2)c1ccc([N+](=O)[O-])o1`, for which the result in test [1] and in test [2] was inactive.

On to `CN1c2ccc(-c3cccc(F)c3)cc2[C@@H]2[C@@H](CCN2C(=O)Cc2ccccc2)[C@@H]1CO`, for which the call in test [1], in test [2], in test [3], in [5] and in [6] was inactive. For the same compound, in [4], the max activity was 21.5% (inactive).

As for `C[C@@H]1CCCCO[C@@H](CN(C)Cc2ccc(C(F)(F)F)cc2)[C@@H](C)CN([C@@H](C)CO)C(=O)c2cc(NS(=O)(=O)c3ccc(F)cc3)ccc2O1`, the result in test [1], in [2], in [3], in test [5], in [6] and in [7] was inactive. In test [4], the max activity is -6.83% [at 16 µM, stronger effect = lower value] (inactive).

Turning to `Nc1nnnn1/N=C/C(Br)=C/c1ccccc1`, the call in test [1] and in test [2] was inactive.

For the compound `C[C@@H]1CCCCO[C@H](CN(C)Cc2ccc(C(F)(F)F)cc2)[C@H](C)CN([C@@H](C)CO)C(=O)c2cc(NS(=O)(=O)c3cccs3)ccc2O1`, the compound was classed as inactive in [1], in [2], in test [3], in [5], in test [6] and in test [7]. Also, the max activity in [4] is -8.64% [at 0.5 µM, stronger effect = lower value] (inactive).

For `O=C(C[C@H]1CC[C@H]2[C@@H](COC[C@@H](O)CN2Cc2ccc(Oc3ccccc3)cc2)O1)N1CCCCC1`, the call in [1], in test [2], in test [3], in test [5], in [6] and in test [7] was inactive. For the same compound, the max activity in test [4] was 35% (inactive).

Regarding `Cc1nc(Nc2nc(CSc3nc4ccccc4[nH]3)cc(=O)[nH]2)nc2ccccc12`, the call in [1] and in [2] was inactive.

Consider `COc1ccc(F)cc1-c1cc(NC=O)c2ncc(-c3cc(OC)c(OC)c(OC)c3)n2c1`, for which the outcome in test [1] and in test [2] was inactive.

In the case of `C[C@@H]1CN([C@H](C)CO)S(=O)(=O)c2ccc(C#CC3CCCC3)cc2O[C@@H]1CN(C)C(=O)Cc1ccncc1`, the compound was called inactive in test [1], in [2], in test [3], in [5], in test [6] and in test [7]. Also, the max activity in [4] was 16.7% [at 0.5 µM, stronger effect = lower value] (inactive).

Consider `C[C@@H]1CCCCO[C@@H](CN(C)C(=O)Nc2cccc3ccccc23)[C@H](C)CN([C@H](C)CO)C(=O)c2cc(NS(=O)(=O)c3ccccc3)ccc2O1`, for which the compound was classed as inactive in test [1], in [2], in test [3], in test [5] and in test [6]. For the same compound, the max activity in test [4] is 28.6% [at 2.1 µM, stronger effect = lower value] (inactive).

With `CCCn1c(C)cc(C(=O)CN2C(=O)c3ccccc3S2(=O)=O)c1C`, in test [8], the compound was classed as inactive.

In the case of `Cc1ccsc1/C=N/Nc1cccc(C(=O)O)c1`, the result in test [8] was inactive.

As to `CC(C)c1cc(C(=O)OCC(=O)N2CCN(C(=O)c3ccco3)CC2)c(O)c(C(C)C)c1`, the call in test [2], in [3], in test [5] and in [6] was inactive.

With `C=C(C(=O)c1ccccc1)C(C(=C)C(=O)c1ccccc1)c1ccc(OC)cc1`, in [2], the call was inactive.

As to `COc1ccc(C)cc1NS(=O)(=O)c1ccc(-c2cnc(C3CC3)o2)cc1`, in test [2], the result was inactive.

For the compound `CSC(=Nc1ccccc1)N=C(SCc1ccccc1)N(C)C`, the call in test [2] was inactive.

For the compound `Cn1c(CCN2CCCC2)nc2cc(NS(=O)(=O)c3ccc(Cl)cc3)ccc21`, the compound was classed as inactive in [2], in [5] and in test [6].

With `COCC(=O)N1[C@H](CO)[C@H](c2ccc(-c3cccnc3)cc2)[C@@H]1C#N`, the compound was classed as inactive in test [2], in [3], in test [4], in [5] and in [6].

Turning to `N#C[C@H]1[C@@H](c2ccc(C#Cc3cccc(F)c3)cc2)[C@@H](CO)N1C(=O)C1CCCC1`, the compound was classed as inactive in test [4] and in test [5].

As to `COc1ccc(CNC(=O)COc2ccccc2C(=O)c2cnn(-c3ccccc3)c2)cc1OC`, the fold change was 1.09 in [9] (Ring1 fold increase, at 7 µM); 1.32 (inactive) in test [9] (at 33 µM); 1.36 in test [11] (Bmi1 de-repression, at 7 µM); 1.57 (inactive) in [11] (at 33 µM). Also, the Fgf4 expression fold change in test [10] (Fgf4 expression, at 7 µM) was 1.03; in test [10] (at 33 µM) it was 0.967 (inactive). The cell viability change % (negative = cytotoxic) in test [12] is 0.333% (inactive). In addition, the results for the activity change, negative = inhibition in test [13] and in test [14] were -55.5% (active) and -15.3% (inactive), respectively.
